Screens as filed in PubChem BioAssay.
The list is not random: actives were taken first. Their share in the collection is about 9.2%.
Rab9 promoter act – Rab9 promoter activation; 320,000 tested, 2.8% active; Huh7 Rab9 promoter-luciferase reporter, luminescence, 24 h; Potency, µM (highest dose often 9.22 µM), inactives show at the highest dose activation, negative = inhibition, most hits filed as activators; note: % of control where 0% means no effect; nearly all actives have a fitted effect of over 60% in size
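Huh7 reporter line, Rab9 promoter upstream of luciferase. Compound exposure 24 h at 37 °C in reduced-serum medium with 10% FBS. Read-out: luminescence.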
ELG1 genotox – induces genotoxicity in HEK293T cells with luciferase-tagged ELG1 | AID 504466 | HEK293T ELG1-luciferase reporter, luminescence, 16 h | Potency, µM (doses to about 46 µM), for the others: at the top dose activity change, positive = activation, actives largely listed as activators | 330,000 tested, 1.3% active; note: % of control where 0% means no effect; nearly all actives have a fitted effect of over 60% in size
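Quantitative HTS format in 1536-well plates. HEK293T ELG1-luciferase reporter cells receive test compound and are incubated 16 hr at 37 °C, 5% CO2; ONE-Glo added, 30 min room temperature, then luminescence read.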
ELG1 repair inh – blocks ELG1-dependent DNA repair in HEK293T cells. 330,000 tested, 2.3% active. HEK293T ELG1-luciferase reporter, luminescence, 16 h; DNA damage induced by 5-fluorouridine. Potency, µM (titrated, usually from 46.1 µM), inactives show top-dose activity change, negative = inhibition, most hits filed as inhibitors; note: % is set by controls: 0 for no effect and ±100 for the full control effect; nearly all actives have a fitted effect of over 55% in size
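Quantitative HTS, concentration-response format. 2,000 cells/well co-treated with 5-fluorouridine and compound, 16 hr in 5% CO2 at 37 °C; ONE-Glo luminescence read after 30 min.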
NPC1 prom act – activators of NPC1 promoter. 320,000 tested, 2.4% active. Huh7 NPC1 promoter luciferase reporter, 24 h. Potency, µM (doses to about 9.22 µM), inactives show top-dose activation, most hits filed as activators; note: % of control where 0% means no effect; nearly all actives have a fitted effect of over 60% in size
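In 1536-well qHTS, Huh7 cells harboring an NPC1 promoter–luciferase construct received compound for 24 h; activation was quantified by luminescence following luciferase reagent addition.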
SMN2 splice enh – enhancers of SMN2 splice variant expression | HEK293 SMN2-luciferase splicing reporter, luminescence, 30-36 h | Potency, µM (top dose mostly 46.1 µM), inactives show at the top dose activity change, positive = activation, usual class: activators | AID 1458 | 210,000 tested, 2.8% active; note: % of control where 0% means no effect; nearly all actives have a fitted effect of over 55% in size
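HEK293 cells carry an SMN2 minigene-luciferase reporter in which exon 7 inclusion puts luciferase in frame. Cells were seeded at 2000 cells/well, attached for 10-12 hours, then exposed to compounds for 30-36 hours at 37C before ONE-Glo luminescence.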
FLuc counter – counter-screen for miR-21 project: firefly luciferase inhibitors or activators; 360,000 tested, 6.9% active; AID 588342; purified FLuc, Km substrates, luminescence inhibition; Potency, µM (series often up to 57.5 µM), for the others: at the top dose activity change, negative = inhibition, usual class: inhibitors;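 note: plate controls were vehicle for no effect and reference inhibitor for full effect; nearly all actives have a fitted effect of over 55% in size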
Target sequence (P08659 whole entry, looked up): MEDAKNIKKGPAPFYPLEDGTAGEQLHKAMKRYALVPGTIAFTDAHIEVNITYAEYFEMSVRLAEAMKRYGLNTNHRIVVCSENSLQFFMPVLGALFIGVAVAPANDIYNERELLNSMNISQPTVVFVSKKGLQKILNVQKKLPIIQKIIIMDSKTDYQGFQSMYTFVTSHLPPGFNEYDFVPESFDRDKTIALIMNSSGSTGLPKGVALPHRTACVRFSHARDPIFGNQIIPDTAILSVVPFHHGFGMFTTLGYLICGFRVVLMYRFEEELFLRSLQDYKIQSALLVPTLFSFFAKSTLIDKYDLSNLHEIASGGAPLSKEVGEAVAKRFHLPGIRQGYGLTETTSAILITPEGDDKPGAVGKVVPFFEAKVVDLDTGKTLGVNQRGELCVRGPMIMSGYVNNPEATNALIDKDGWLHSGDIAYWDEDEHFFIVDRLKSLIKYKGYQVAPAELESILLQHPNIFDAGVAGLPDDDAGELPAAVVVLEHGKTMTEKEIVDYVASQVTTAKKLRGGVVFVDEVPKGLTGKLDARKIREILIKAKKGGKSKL
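Biochemical qHTS of compounds, final roughly 60 µM downward over six points, against 10 nM purified firefly luciferase using Km concentrations of substrates (10 uM D-luciferin, 10 uM ATP) in Tris acetate pH 7.5 buffer; luminescence output.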
Starred values were filed as active, the others as inactive; ? = inconclusive; . = no result given; [ ] = dose if it differs, or a comment. Calls come from the whole dose curve; as a rule, active = well fitted curve in the direction sought with a large enough effect; inconclusive = small, poorly fitted or top-dose-only effect, or another doubt; inactive = no such curve, though single readings can be large; an effect the other way counts as inactive or inconclusive. Potency is the fitted concentration of half-maximal effect.

SMILES	Rab9 promoter act	ELG1 genotox	ELG1 repair inh	NPC1 prom act	SMN2 splice enh	FLuc counter
CC(=O)Nc1cc(C(=O)NCc2ccc(F)cc2)ccc1Sc1ccc(C)cc1	.	.	.	.	.	-1%
Cc1ccc(NC(=O)c2cccc(C(=O)Nc3ccc(C)cc3C(=O)O)c2)c(C(=O)O)c1	-4%[1.84 µM]	-11%	?	-1%	.	27µM*
Cc1ccc2c(c1)c1c(c(=O)n(-c3ccccc3)c(=O)n1Cc1ccccc1C)n2C	.	.	.	.	.	-5%
N#Cc1ccc(OCC(O)CN2CCN(c3ncc(C(F)(F)F)cc3Cl)CC2)cc1 (stereo not drawn)	-15%	-13%	5.8µM*	-18%	.	-4%
O=C(Nc1cccc(/C=C/c2ccccn2)c1)c1ccc(-n2cncn2)c([N+](=O)[O-])c1	18%	-42%	9.2µM*	-3%	.	24µM*
N#C/C(=C/c1cn(Cc2ccc(F)cc2)c2ccccc12)C(=O)Nc1cccc(Cl)c1	.	.	.	.	10%	0%
Cc1cccc(C)c1OCC(=O)N(Cc1ccccc1F)C1CCS(=O)(=O)C1 (stereo not drawn)	.	.	.	.	1%	-5%
CCCN(CCC)CCNC(=O)c1sc2nc3n(c(=O)c2c1C)CCCCC3	.	.	.	.	.	-2%
COc1ccc2[nH]c3nc(SCc4nnc(-c5ccc(C)cc5)o4)nnc3c2c1	-5%	?	-17%	-1%	11%	4%
Cc1c(NS(=O)(=O)c2ccc(N(C)C3CCCCC3)c([N+](=O)[O-])c2)c(=O)n(-c2ccccc2)n1C	0%	-5%	10%	4%	-12%[1.84 µM]	1%
CN=Cc1nc(-c2ccccc2)oc1O	2.5µM*	?	?	3.5µM*	11µM*	17µM*
CCOC(=O)c1sc(NC(=O)CNCc2ccccn2)c(C(=O)OCC)c1C	-7%	-10%	12µM*	-1%	.	2%
CC(C)CNc1nc(N)[nH]c(=O)c1NC=O	.	.	.	.	-3%[9.22 µM]	.
CC(C)(C)n1[nH]c2c3c(ccc2c1=O)C(=O)c1ccccc1C3=O	0%	-3%	-1%	5%	?	-4%
O=C(CSc1ccc(-c2cccnc2)nn1)Nc1ccc(F)c(F)c1	-1%	-19%	13µM*	-4%	.	-3%
CN(C)c1ccc(/C=C/c2nnnn2-c2ccccc2)cc1	1.6µM*	?	?	2µM*	16µM*	8.5µM*
COc1cccc(C=Nc2ccc(N3CCOCC3)cc2)c1O	15%	-3%	-5%	4%	.	12µM*
COc1ccc(OC)c(-c2cc(C(=O)N3CCN(c4ncccn4)CC3)c3ccccc3n2)c1	9%	-8%	13µM*	3%	-21%	-2%
CCCC(=O)Nc1sc(C(=O)Nc2cccc(N)c2)c(C)c1C(=O)OC	0.89µM*	?	?	3.2µM*	.	13µM*
CCOC(=O)CN(C(=O)CN1CCC(n2nnc3cc(C)ccc32)CC1)c1ccccc1	-1%	-4%	?	-4%	-4%	0%
Cc1cc(C(=O)N/N=C/c2ccc([N+](=O)[O-])s2)n[nH]1	-14%	-9%	16µM*	4%	.	-2%
N#Cc1nc(COc2cccc(Cl)c2)oc1NCc1ccco1	?	?	?	19%	12%	19µM*
COc1cc(/C=N/OCC(=O)Nc2cc(C)cc(C)c2)ccc1OCc1ccc(Cl)cc1	3.2µM*	?	?	?	11µM*	9.5µM*
CC(C)NC(=O)c1ccccc1NC(=O)C1COc2ccccc2O1 (stereo not drawn)	-5%	-6%	21µM*	-4%	-44%	7%
Cc1ccc2oc(-c3ccc(C)c(NC(=O)c4ccc(C(C)(C)C)cc4)c3)nc2c1	.	.	.	.	-16%	-15%
SMILES	Rab9 promoter act	ELG1 genotox	ELG1 repair inh	NPC1 prom act	SMN2 splice enh	FLuc counter
CC#CCN1c2ccccc2[C@]23C[C@@H](C(=O)OC)N(S(=O)(=O)c4ccc(C(F)(F)F)cc4)C2=NC(C(=O)OC)=C(C(=O)OC)[C@H]13	.	.	.	.	-2%[9.22 µM]	.
CC(=O)c1ccc(NC(=O)CCCN2C(=O)/C(=C/C(C)=C/c3ccccc3)SC2=S)cc1	5%	0%	-15%	-3%	-20%	-4%
O=C(N/N=C/c1cn(Cc2cccc(F)c2)c2ccccc12)c1cc(O)cc(O)c1	1%	2%	2%	0%	.	17µM*
NC(=O)C1CC(=O)N(c2ccc(OCc3ccc(Cl)cc3)cc2)C1 (stereo not drawn)	2.8µM*	?	?	2.8µM*	.	8.5µM*
Clc1cccc(-c2ccc(CNCc3ccccn3)o2)c1	10%	-10%	22%	0%	.	?
Cc1cc(C)cc(OCC(=O)Nc2nonc2NC(=O)COc2cc(C)cc(C)c2)c1	-6%	-1%	6%	-2%	-2%	-2%
COc1ccc(Nc2ccc([N+](=O)[O-])cn2)cc1	?	0%	?	?	.	?
